Screens: PubChem BioAssay, National Center for Advancing Translational Sciences (NCATS)
Rows were chosen to be rich in hits. Some 1.4% of all compounds tested hit in one or more screens of this group.
BRCA1 expr up = qHTS Assay to Identify Small Molecule Activators of BRCA1 Expression; MCF7-BRCA1-FFLuc reporter, luminescence, 48 h; response scale: scaled: vehicle 0%, 10 µM genistein 100%; Potency, µM (doses to about 46.1 µM), without a hit: at the top dose activation, most hits filed as activators; 380,000 compounds, 1.1% hits; AID 624202, 2012; further: potency means the concentration at half of the fitted maximal effect; nearly all actives have a fitted effect of over 80% in size
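Luminescence from a BRCA1-driven firefly luciferase in MCF7 cells was read after 48 h compound exposure at 37 C. Data normalized against DMSO and a 10microM genistein activation control, then curve-fitted across the titration.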
IL2 activator = qHTS of IL-2 Activators; IL-2 activation reporter assay, cell-based qHTS; stimulated with anti-CD3/CD4/CD28 beads; in transgenic mouse T cells; activation, % (series mostly up to about 46 µM); 360,000 compounds, 0.065% hits; in the data active means activation above about 50%; inconclusive means mostly about 30% to 49%; further: 0% is about no effect
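Screening format: compound pinned onto unstimulated transgenic mouse T cells, 60 min incubation, then anti-CD3/anti-CD4/anti-CD28 bead stimulation for 18 hours at 37 degrees C, followed by EGFP and DsRed detection.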
uPA generation = qHTS for Inhibitors of Cell Surface uPA Generation; cell surface uPA generation assay, qHTS; AID 540303, 2011; 330,000 compounds, 0.31% hits; Potency, µM (top dose mostly 38.3 µM), for inactives: at the top dose activity change, negative = inhibition, usual class: inhibitors; active means well fitted inhibition curve with a large enough effect; inconclusive means small, poorly fitted or top-dose-only effect; inactive means no such curve, though single readings can be large or run the other way; tested in mouse RAW 264.7 cells; further: potency means the concentration at half of the fitted maximal effect; on the % scale 0 is the no-effect control and ±100 the full control effect; nearly all actives have a fitted effect of over 55% in size
p53 reactivator = qHTS assay for re-activators of p53 using a Luc reporter; H1299 p53-A138V BP100-luciferase reporter, luminescence, 24 h; Potency, µM (top dose mostly 92.2 µM), inactives show top-dose activity change, positive = activation, most hits filed as activators; 320,000 compounds, 0.063% hits; AID 504706, 2011; further: potency means the concentration at half of the fitted maximal effect; % of control where 0% means no effect; nearly all actives have a fitted effect of over 45% in size
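p53-null H1299 cells stably carrying temperature-sensitive p53-A138V and a BP100-luciferase reporter were pinned with compounds (4-point, 1:5 series) and held 24 hrs at 37 deg C. Luminescence was read 10 min after detection reagent.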
TCR activator = Activators of T cell receptors: qHTS campaign; primary human leukocytes, anti-CD3, IL-2 HTRF, 48 h; Potency, µM (titrated, usually from 9.22 µM), for the others: at the highest dose activation of IL-2 secretion, actives largely listed as activators; 330,000 tested, under 10 active; AID 504894, 2011; further: % of control where 0% means no effect
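IL-2 release read by HTRF sandwich (Eu cryptate donor, d2 acceptor, 665 nm emission) after 48 hr exposure of primary human leukocytes to compound together with anti-CD3 beads in the absence of co-stimulatory signals.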
* marks the source's active call; other numbers are inactive results; ? = inconclusive; · = not tested or not shown; ! = a repeat was not active; [ ] = remark or other dose. Unless noted, the call rests on the fitted dose curve; in most records, active means well fitted curve in the direction sought with a large enough effect; inconclusive means small, poorly fitted or top-dose-only effect, or another doubt; inactive means no such curve, though single readings can be large; an effect the other way counts as inactive or inconclusive.

SMILES	BRCA1 expr up	IL2 activator	uPA generation	p53 reactivator	TCR activator
CC(C)Cn1cnc2c(SCc3ccccc3F)nc(N)nc21	5.62µM*	-1.2	-5.4%	·	4.9%
Cc1ccc(N2CS(=O)(=O)/C(=C/N(C)C)C2=O)cc1	86.2%	0.2	-3.4%	?	11.2%
CCN(CC)S(=O)(=O)c1ccc(NC(=O)[C@H](CSCc2ccccc2)N2Cc3ccccc3C2=O)cc1	-32.6%	·	·	·	·
O=C1COc2ccc(-c3cc(-c4ccc(F)cc4)c4c(n3)-c3ccccc3OC4)cc2N1	2.3%	·	·	·	·
COc1ccc(C(=O)NCc2c(C)nn(Cc3ccccc3)c2C)cc1S(=O)(=O)N1CCOCC1	-23.9%	0.0	10µM*	-7.9%	-3.1%
CC(CNc1nc2ccccc2c2nc(-c3ccccc3)nn12)c1ccccc1 (centres undefined)	14.3%	·	·	·	·
O=C(NC(=S)Nc1ccccc1[N+](=O)[O-])c1ccccc1Cl	12.6µM*	1.7	2.6%	11.7%	5.9%
CC(C)(C)c1csc(NC(=O)CCc2ccccc2)n1	0.0%	0.2	2.0%	31.6µM*	10.2%
COc1ccc(CCNC(=O)CCCn2c(=O)c3ccccc3n(CC(=O)Nc3ccccc3C)c2=O)cc1OC	10.7%	·	·	·	·
CN(CCCN(Cc1ccc(Cl)cc1)c1ccc(Br)cn1)C(=S)NCCCc1cnc[nH]1	0.0%	·	·	·	·
Cc1ccc(Nc2ncnc(-n3cccc3)n2)cc1Cl	6.31µM*	0.6	-3.7%	12.8%	7.0%
COc1ccc(NC(=O)O/N=C/c2c(C)nn(C(C)(C)C)c2C)cc1	?	2.1	2µM*	3.7%	-4.3%
CC1CCCC(C)N1C(=O)c1cc(-c2cccs2)on1 (centres undefined)	15.8µM*	-0.5	3.7%	?	0.4%[46.1 µM]
CCC(=O)N1CCc2cc(Br)cc(S(=O)(=O)N(CC)Cc3ccccc3)c21	7.7%	·	·	·	·
COc1cccc(NC(=O)c2ccc(CN3CCOCC3)cc2)c1	11.2µM*	-0.2	-10.2%	?	5.2%
COc1ccc(NC(=O)Nc2ccc(F)cc2F)cc1	10µM*	0.8	-4.0%	6.2%	-3.8%
Cc1cccc(C)c1NC(=O)Cn1c(=O)n(Cc2ccco2)c(=O)c2ccc(C(=O)NC3CCCC3)cc21	1.7%	·	·	·	·
CCOc1ccc2nc(SCc3ccccc3C#N)sc2c1	7.94µM*	-0.4	-4.3%	?	-4.7%
CC1=C(C(=O)OCC2CCCCC2)C(c2ccc(Cl)cc2)CC(=O)N1 (centres undefined)	-18.7%	·	·	·	·
CCCC[n+]1c(/C=C/c2c(OC)cc(OC)cc2OC)ccc2ccccc21	-37.6%	·	·	·	·
COC(=O)c1ccc(/C=N/Nc2nc3ccccc3[nH]2)cc1	3.16µM*	-3.3	-8.4%	6.5%	8.4%
Cc1ccc(/C=N/NC(=O)c2nn(C)cc2Cl)cc1	?	0.1	-5.5%	?	1.1%[46.1 µM]
Nc1nnc(SCCOc2ccc(Br)cc2)s1	11.2µM*	2.5	-1.4%	20.9%	0.6%
C1=C(CCNc2ncnc3nc[nH]c23)CCCC1	6.31µM*	-1.3	?	?	6.2%[46.1 µM]
COCCNC(=O)c1ccc2c(Cl)c3c(nc2c1)CCC3	5.01µM*	-6.4	-15.4%	16.9%	-4.5%
SMILES	BRCA1 expr up	IL2 activator	uPA generation	p53 reactivator	TCR activator
Cc1cc(C(=O)CN2C(=O)C(=O)N(CC(C)C)C2=O)c(C)n1C1CC1	3.16µM*	-0.3	-9.5%	?	2.4%
Cc1ccccc1C(=O)N/N=C/c1cccc2ccccc12	12.6µM*	-0.7	-24.4%	14.1%	-4.2%
CCOc1[nH]n(-c2ccccc2)c(=O)c1C=Nc1ccccc1	-55.1%	-4.0	6.31µM*	3.0%	-2.0%
N=c1ccn(CC(=O)c2ccc(-c3ccccc3)cc2)cc1	-57.6%	-1.4	?	-3.1%	2.3%
CC1CCN(C(=O)CSc2nc3ccccc3[nH]2)CC1	3.55µM*	-0.5	·	?	7.3%
O=C(O)c1ccc(-n2ncc3c2/C(=C\c2cccc([N+](=O)[O-])c2)CC3)cc1	67.7%	-1.4	10.4%	·	12.9%
COc1ccc(CCOC(=O)c2ccc(NC(=O)CC#N)cc2)cc1	0.0%	-2.2	10.2%	-9.7%	-7.3%
O=C(CSc1ncccc1C(=O)O)c1cccc(C(F)(F)F)c1	15.8µM*	0.0	-17.1%	-2.9%	-3.6%
O=C(Nc1cccc(S(=O)(=O)NC2=NCCC2)c1)c1ccccc1	-12.9%	-0.7	0.1%	-7.9%	10.9%
CCOC(=O)C1CCCN(C(=O)CC(C)c2ccccc2)C1 (centres undefined)	12.6µM*	-2.1	3.7%	4.1%	2.3%
Cc1cc(C)nc(CCNC(=O)c2cc(COc3ccccc3)on2)n1	7.94µM*	0.3	2.4%	13.5%	-18.9%
O=C(Nc1cccnc1)c1ccc([N+](=O)[O-])s1	-42.8%	-0.2	4.47µM*	?	0.9%
Cc1nn2cc(-c3ccc(Cl)cc3)cnc2c1Cl	3.16µM*	-0.2	5.1%	24.4%	2.2%
CCN(CC)c1ccc(NC(=O)c2cccc(C)c2OC)c(C)c1	4.47µM*	-4.1	·	?	-0.6%
COc1cc2sc3cc(NCc4ccc(C)o4)ccc3c(=O)c2cc1OC	?	-0.6	12.6µM*	15.9%	1.4%
CC(C)(O)C#Cc1ccc(C(=O)NC2CCCCC2)s1	11.2µM*	2.1	2.9%	5.5%	-30.6%
COc1cccc(-c2nnc(-c3ccc(C(F)(F)F)cc3)o2)c1	12.6µM*	-4.6	3.7%	?	-9.9%[46.1 µM]
COc1ccc(NC(=S)NC(=O)C2CCCCC2)cc1	7.94µM*	-3.7	-0.5%	-7.0%	2.8%
COc1ccccc1N=c1oc2cc(O)ccc2cc1C(N)=O	10µM*	-0.4	-7.5%	?	3.9%
CS(=O)(=O)N1CCN(/[N+]([O-])=N/Oc2ccc([N+](=O)[O-])cc2[N+](=O)[O-])CC1	-42.7%	·	·	·	·
COc1ccc(Cl)cc1NC(=O)CN(C)C(=O)c1cn2ccccc2n1	-37.2%	0.0	11.2µM*	-2.1%	57.2%
CCOC(=O)c1c(C)[nH]c(C)c1C(=O)COC(=O)/C=C/c1ccc(OC)cc1	-76.6%	-3.4	2.51µM*	-3.2%	3.5%
Oc1ccccc1-c1nc(/C=C/c2ccccc2Cl)nn1-c1ccccc1	19.7%	·	·	·	·
C(=N\Nc1nc2ccccc2[nH]1)/c1ccc2c(c1)OCO2	12.6µM*	-0.3	-6.7%	14.7%	8.0%
O=C(CC(=O)OCc1ccccc1)OCc1ccccc1	11.3%	2.1	-1.3%	·	4.1%
c1csc(-c2nc(N3CCCCC3)no2)c1	6.31µM*	0.4	-1.9%	?	-2.9%
CSc1ccc(/C=C/C(=O)N2CCCN(C)CC2)cc1	8.91µM*	0.0	2.8%	16.1%	4.0%
CC(C)(C)c1ccc(-c2nnc(NC(=O)c3ccccc3)s2)cc1	3.16µM*	-2.4	-0.9%	-2.5%	3.4%
O=C(CSc1ncccc1C(=O)O)c1ccc2ccccc2c1	-21.1%	1.0	·	-5.9%	1.6%
Cc1ccc(Nc2c(-c3ccc(C)s3)nc3cccc(C)n23)cc1	3.3%	·	·	·	·
